This note sets out measurements from PubChem BioAssay (NCATS).

Inconclusive results are not listed. Calls of active or inactive are those of the source. Unless noted, the call rests on the fitted dose curve.

Calcium and integrin-binding protein 1 (Homo sapiens), sequence (Q99828 whole entry, looked up): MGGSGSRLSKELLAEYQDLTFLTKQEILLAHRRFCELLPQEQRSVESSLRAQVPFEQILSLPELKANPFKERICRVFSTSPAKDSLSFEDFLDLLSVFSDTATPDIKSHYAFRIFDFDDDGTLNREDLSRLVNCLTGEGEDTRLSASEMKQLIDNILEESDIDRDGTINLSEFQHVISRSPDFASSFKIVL

System in the first assay: not listed separately
Put plainly: Confirmatory qHTS for VERO E6 Cytotoxicity Assay: Counterscreen for SARS-CoV-2 CPE Assay (AID 1508605). Further: nearly all actives have a fitted effect of over 60% in size. Further: potency means the concentration at half of the fitted maximal effect. The settings on record: cell viability luminescence; series mostly up to 20 µM.
With `c1ccc2c(-c3cnn4cc(-c5ccc(OCCN6CCOCC6)cc5)cnc34)ccnc2c1`, the Potency entry is “inactive”.
Still for that read-out and setting: for `COC(=O)[C@]1(C)CC[C@]2(C)CC[C@]3(C)C4=CC=C5C(=CC(=O)C(O)=C5C)[C@]4(C)CC[C@@]3(C)[C@@H]2C1` the value was 1.01 µM (active); for `Nc1nc(Nc2ccc3c(c2)CC[C@@H](N2CCCC2)CC3)nn1-c1cc2c(nn1)-c1ccccc1CCC2`, 10 µM (active); for `Nc1nc(OC(c2ccc(-c3cccc(F)c3)cc2)C(F)(F)F)cc(-c2ccc(C[C@H](N)C(=O)O)cc2)n1` (some centres undefined), “inactive”.

System in a further assay: not listed separately
Put plainly: Confirmatory qHTS for activators (rescue) of SARS-CoV-2 Cytopathic Effect (CPE) (AID 1508606). Further: nearly all actives have a fitted effect of over 70% in size. Further: potency means the concentration at half of the fitted maximal effect. The settings on record: Vero E6 SARS-CoV-2 CPE rescue, viability luminescence; series mostly up to 20 µM. Background: Quantitative high-throughput screening tests each substance at several concentrations.
For `O=S(=O)(c1cccc2ccccc12)n1ccc2ccc(N3CCN4CCCC4C3)cc21` (centres undefined), the Potency is 11.2 µM (active).
Still for that read-out and setting: for `C(=N\Nc1nc(Nc2ccccc2)nc(N2CCOCC2)n1)/c1c[nH]c2ccccc12` the value was 0.0898 µM (active).
Still for that read-out and setting: the figure for `Cn1c(NC[C@@H](N)Cc2ccccc2)nc(-c2ccncc2)c(-c2ccc3ccccc3c2)c1=O` is 6.31 µM (active); for `Cc1cc(CN)cc(C)c1NC(=O)c1ccc(-c2cc(Cl)ccc2Cl)o1` it is 7.94 µM (active).
Consider `CN(C)C(=O)NC1(c2ccccc2)CCN(CCC[C@]2(c3ccc(Cl)c(Cl)c3)CCCN(C(=O)c3ccccc3)C2)CC1`, for which the Potency entry was “inactive”.
On the same count and under the same terms, for `CC1(C)CCC(C)(C)c2cc(C#Cc3ccc(C(=O)O)cc3)ccc21` the value was “inactive”; for `C[C@H]1CC[C@@]2(OC1)O[C@H]1CC3[C@@H]4CC[C@@H]5C[C@@H](O[C@@H]6O[C@H](CO)[C@@H](O[C@@H]7O[C@@H](C)[C@H](O)[C@@H](O)[C@H]7O)[C@H](O)[C@H]6O[C@@H]6O[C@H](CO)[C@@H](O)[C@H](O)[C@H]6O)CC[C@]5(C)C4CC[C@]3(C)[C@H]1[C@@H]2C` (some centres undefined), “inactive”.
On the same count and under the same terms, for `c1ccc(-c2cc(CCC3CCNCC3)c3ccccc3n2)cc1` the value was “inactive”; for `O=S(=O)(NCC1CC1)c1ccc(Nc2nccc(N3CCCc4cc(O)ccc43)n2)cc1`, 0.794 µM (active); for `Cc1cc(C)cc(-c2cnc3cc(Cl)c(-c4cccc(O)c4)cc3c2OCCCN)c1`, “inactive”.
For `OC1CCC(Oc2cccc3cnc(Nc4ccc5nc[nH]c5c4)nc23)CC1` (centres undefined), the Potency was 4.47 µM (active).
The same measure, in the same setting: the figure for `CC(C)c1ccc(NC(=O)C(c2ccccc2)N(C)C(=O)Cc2c[nH]c3ccccc23)cc1` (centres undefined) is 3.55 µM (active).
Still for that read-out and setting: for `O=C(O)/C=C/c1ccc(-c2ccc(O)c(C34CC5CC(CC(C5)C3)C4)c2)cc1` the value was “inactive”.
For the compound `COc1ccc2cc(-c3cc(-c4cc(Cl)cc(Cl)c4)nn3C(C)c3ccc(C(=O)NCCC(=O)O)cc3)ccc2c1` (centres undefined), the Potency result is “inactive”.
The same measure, in the same setting: for `CC(=O)O[C@@H]1C[C@H](O)[C@@]23CO[C@H](O)[C@]1(C)C2C[C@@H](O)[C@]1(C)C3C(=O)[C@H](OC(C)=O)[C@@]2(C)[C@H](c3ccoc3)C[C@H]3O[C@]321` (some centres undefined) the value was 1.06 µM (active); for `Nc1nc2c(c(N3CC[C@@H](N)C3)n1)CCCc1ccccc1-2`, 10 µM (active).
With `C/C=C(\C)C(=O)O[C@H]1C=C(CO)C(=O)[C@H](OC(C)=O)[C@H]1C(C)C`, the Potency result is “inactive”.
Consider `COc1cc(N2CCN(C)CC2)ccc1Nc1nccc(-c2cn(C)c3cnccc23)n1`, for which the Potency is 8.91 µM (active).
Regarding `CN(CCCNC(=O)c1ccc2nc3c(c(Cl)c2c1)CCCC3)Cc1ccccc1`, the Potency was 7.08 µM (active).
On the same count and under the same terms, for `COc1ccc(S(=O)(=O)N(CCO)c2ccccc2CN(C)C/C=C/c2ccc(Cl)cc2)cc1` the value was 10 µM (active).
The same measure, in the same setting: for `O=C(O)c1ccc(CCCc2ccc(OCCc3ccc(F)cc3)cc2)o1` the value was “inactive”; for `COc1cc2ncnc(Sc3nnc(C)s3)c2cc1OC`, 3.98 µM (active).
On the same count and under the same terms, for `Cc1nc2ccc(-n3ncc(C(=O)c4cc5ccccc5[nH]4)c3N)cc2[nH]1` the value was “inactive”.
With `C[C@@H]1C[C@H](N)C[C@H](c2ccncc2NC(=O)c2ccc(F)c(-c3c(F)cccc3F)n2)C1`, the Potency is 8.91 µM (active).
The same measure, in the same setting: the figure for `COCCN1CCN(Cc2ccc(-c3n[nH]c4c3C(=O)c3c(NC(=O)NN5CCOCC5)cccc3-4)cc2)CC1` is 2.82 µM (active); for `CC(C)C[C@H](NC(=O)[C@H](Cc1ccccc1)NC(=O)OCc1ccccc1)C(=O)C=O` it is 8.91 µM (active).
Same read-out and setting: for `Cc1nc(Nc2cnn(C3CCNCC3)c2)nc2c1N(C)C(=O)c1cc3ccccc3cc1N2C` the value was 10 µM (active); for `CC(C)(O)CNc1ncc(-c2ccnc(Nc3ccncc3)n2)c(CC2CC2)n1`, 1.12 µM (active).
The same measure, in the same setting: the figure for `COc1ccc(CNC(=O)Nc2ncc([N+](=O)[O-])s2)cc1` is 7.94 µM (active); for `CC(=O)O/N=C1\C(=O)N(Cc2cc(Cl)ccc2Cl)c2ccc(Cl)cc21` it is 7.94 µM (active).

The target in the next assay is Calcium and integrin-binding protein 1 (Homo sapiens) (UniProt Q99828). Put plainly: Primary qHTS for Identification of Calcium Integrin Binding Protein 1 (CIB1) Competitor (AID 1508620; active means well fitted inhibition curve with a large enough effect;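 further: GST tagged CIB1 binding a fluorescein labelled alphaIIb integrin peptide tracer; top concentration of the series differs between compounds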). The settings on record: CIB1-GST / FITC-alphaIIb peptide fluorescence polarization; series mostly up to 114 µM. Summed up:
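Fluorescence polarization competition: GST-tagged CIB1 (1 uM final) preincubated with compound 15 min at room temperature, then FITC-labelled alphaIIb peptide (100 nM final) added. After 15 min at room temperature, polarization read at Ex 480/Em 540.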
As to `CCOC(=O)C1CCN(C(=O)C2(NC(=O)Nc3ccccc3Cl)CCCC2)CC1`, the result was inactive.
As for `Cn1cc(P(=S)(c2ccccc2)c2ccccc2)c2ccccc21`, the result was inactive.
The same measure, in the same setting: the entry for `S=P(c1ccccc1)(c1ccccc1)c1cnc2ccccn12` is “inactive”; for `COc1cccc(CNc2ccc(C(=O)Nc3nccs3)cc2)c1O` it is “inactive”; for `CCOc1ccc(CCNC(=O)c2cc3cccnc3n2Cc2cccc(C)n2)cc1OCC` it is “inactive”.
